# According to PubChem BioAssay:
# Calls of active or inactive are those of the source. Unless noted, how the calls were made is not given here.
# Key:
# [1] = HepG2 liver cancer cell viability effects, profiling panel, resazurin fluorescence, 24 h, PK04 Diversity Set (AID 1172); conditions: higher = more signal; further: test concentration not given here
# [2] = basal S. cerevisiae growth modulation, no modifier, primary screen, OD600, strain BY4716, 24 h, basal condition (AID 1173); conditions: OD600, 24 h, higher = more signal, called active from +8 up or from −8 down
# [3] = MM1S myeloma cell viability, profiling panel, resazurin fluorescence, basal, 24 h, PK04 Diversity Set (AID 1174); conditions: higher = more signal, called active from +8 up or from −8 down;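 further: MM1S multiple myeloma cell line; test concentration not given here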
# [4] = molecular target: Dihydroorotate dehydrogenase (quinone), mitochondrial (Plasmodium falciparum (isolate 3D7)) (UniProt Q08210); assay: PfDHODH enzyme inhibitors, primary screen, biochemical, C-terminal His tag, absorbance 600 nm (AID 1175); conditions: DCIP absorbance 600 nm, higher = more signal, called active from +8 up or from −8 down;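 further: recombinant parasite enzyme with a five histidine tag at its C terminus; test concentration not given here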
# Sequence of Dihydroorotate dehydrogenase (quinone), mitochondrial (Plasmodium falciparum (isolate 3D7)) (Q08210 whole entry, looked up): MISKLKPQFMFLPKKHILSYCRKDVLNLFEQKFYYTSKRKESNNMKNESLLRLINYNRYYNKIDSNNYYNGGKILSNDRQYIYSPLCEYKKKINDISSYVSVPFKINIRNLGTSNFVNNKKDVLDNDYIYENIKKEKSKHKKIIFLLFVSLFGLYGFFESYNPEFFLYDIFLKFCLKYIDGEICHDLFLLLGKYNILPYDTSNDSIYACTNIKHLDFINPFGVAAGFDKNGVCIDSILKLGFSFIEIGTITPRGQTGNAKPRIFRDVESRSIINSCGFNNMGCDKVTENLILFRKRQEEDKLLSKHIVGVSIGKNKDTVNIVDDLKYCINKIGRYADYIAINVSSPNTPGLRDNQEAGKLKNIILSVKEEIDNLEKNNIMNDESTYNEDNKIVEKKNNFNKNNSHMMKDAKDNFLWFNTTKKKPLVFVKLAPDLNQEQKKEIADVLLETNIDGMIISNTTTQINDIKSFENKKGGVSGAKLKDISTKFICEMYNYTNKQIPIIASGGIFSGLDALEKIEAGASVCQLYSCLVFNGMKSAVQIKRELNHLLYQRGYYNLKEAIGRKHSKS
# [5] = P. aeruginosa biofilm formation inhibitors, primary screen, strain PAO1, LB-PBS medium, absorbance 600 nm (AID 1176); further: test concentration not given here; conditions: P. aeruginosa PAO1 growth/biofilm, A600, 12 h; higher = more signal
# [6] = S. cerevisiae RM11-1a growth modifiers, primary screen, strain RM11-1a, OD600, basal, 24 h (AID 1177); conditions: OD600, 24 h, higher = more signal, called active from +8 up or from −8 down;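 further: cultures grown under basal conditions with no added stressor; test concentration not given here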
# [7] = E. coli acrAB mutant growth effects, primary screen, E. coli filamentation inducers, strain DRC39, OD650, 24 h (AID 1178); conditions: higher = more signal, called active from +8 up or from −8 down;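 further: growth measured as culture turbidity by optical density at 650 nm; test concentration not given here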
# [8] = E. coli acrAB mutant growth effects, primary screen, E. coli filamentation inducers, strain DRC39, OD650, 48 h (AID 1179);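 further: screen aims at cell division blockers that make cells filament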; conditions: E. coli DRC39 delta-acrAB growth, higher = more signal, called active from +8 up or from −8 down
# [9] = RPMI8226 myeloma cell viability, profiling panel, resazurin fluorescence, basal, 24 h, PK04 Diversity Set (AID 1180); conditions: higher = more signal;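 further: RPMI8826 multiple myeloma cell line at 5000 cells per well; test concentration not given here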
# [10] = molecular target: E3 ubiquitin-protein ligase XIAP (Homo sapiens) (UniProt P98170); assay: XIAP binders, primary screen, biophysical, small-molecule microarray, fluorescence 635 nm (AID 1181); conditions: small-molecule microarray binding, higher = more signal;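 further: score merges 667 nm emission and signal to noise over triplicate slides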
# Sequence of E3 ubiquitin-protein ligase XIAP (Homo sapiens) (P98170 whole entry, looked up): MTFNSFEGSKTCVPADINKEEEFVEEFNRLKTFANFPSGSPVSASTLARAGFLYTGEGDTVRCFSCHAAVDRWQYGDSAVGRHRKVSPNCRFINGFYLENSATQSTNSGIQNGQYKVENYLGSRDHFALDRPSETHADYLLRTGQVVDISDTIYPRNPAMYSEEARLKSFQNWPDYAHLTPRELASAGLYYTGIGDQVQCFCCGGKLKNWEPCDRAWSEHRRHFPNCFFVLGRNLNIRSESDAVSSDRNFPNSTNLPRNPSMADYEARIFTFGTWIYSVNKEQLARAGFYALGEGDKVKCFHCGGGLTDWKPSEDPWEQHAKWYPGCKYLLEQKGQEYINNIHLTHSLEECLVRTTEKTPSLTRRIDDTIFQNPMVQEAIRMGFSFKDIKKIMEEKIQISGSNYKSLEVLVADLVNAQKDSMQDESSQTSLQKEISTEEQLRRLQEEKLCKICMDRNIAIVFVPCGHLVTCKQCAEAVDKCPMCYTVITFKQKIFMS
Compound,z-score [1],z-score [2],z-score [3],composite z-score [4],z-score [5],z-score [6],z-score [7],z-score [8],z-score [9],composite z-score [10]
CCC1=NOC(CCC2CC(OC(=O)NCc3cccc4c3OCO4)CC3(CCCC(COC(=O)NCCc4ccc(Cl)cc4)O3)O2)C1 (stereo not given),0.22,0.519 (inactive),-0.0555 (inactive),-0.362 (inactive),0.52 (inactive),0.0088 (inactive),0.137 (inactive),0.377 (inactive),0.73,-0.0476
CC(C)=CCCC(C)=CCON=C1C[C@@H](O)[C@@H](O)[C@@H]2[C@@H]3C(=O)N(Cc4ccc5c(c4)OCO5)C(=O)[C@@H]3CC[C@@H]12,0.542,-0.872 (inactive),0.411 (inactive),-0.396 (inactive),-0.437 (inactive),0.268 (inactive),0.499 (inactive),-0.588 (inactive),0.354,-0.17
CC(CCC(=O)OC[C@H]1O[C@H](C#Cc2ccccc2)C=C[C@@H]1Oc1ccc(C)cc1)=NOC[C@@H](C)[C@H](OCc1ccccc1)C(C)C,0.38,0.513 (inactive),0.258 (inactive),0.615 (inactive),-0.503 (inactive),-0.222 (inactive),0.0786 (inactive),-0.931 (inactive),0.306,-0.227
O=C1[C@H]2[C@H]3[C@H](O)[C@H](O)CC(=NOC[C@@H](O)COCc4ccco4)[C@@H]3CC[C@H]2C(=O)N1c1cccc(Oc2ccccc2)c1,0.928,-0.378 (inactive),0.25 (inactive),0.295 (inactive),-0.389 (inactive),-1 (inactive),-0.25 (inactive),-1.28 (inactive),0.0789,0.1
C#CCCCON=C1C[C@@H](O)[C@@H](O)[C@@H]2[C@@H]3C(=O)N([C@@H](C)c4ccccc4)C(=O)[C@@H]3CC[C@@H]12,-0.121,0.858 (inactive),-0.521 (inactive),0.579 (inactive),0.237 (inactive),0.604 (inactive),-0.612 (inactive),-0.245 (inactive),-0.245,-0.124
CC#CCOCCC=C1c2ccccc2[C@@H](OC)[C@@H]1C,0.651,-1.71 (inactive),-0.725 (inactive),-0.412 (inactive),0.204 (inactive),-0.551 (inactive),-0.158 (inactive),0.212 (inactive),0.258,2.61
CC(CCC(=O)OC[C@H]1O[C@H](C#Cc2ccccc2)C=C[C@@H]1Oc1ccc(C)cc1)=NO[C@@H](C)c1cc(-c2c(C)cc(C)cc2C)no1,-0.53,0.0942 (inactive),0.281 (inactive),1.04 (inactive),-0.798 (inactive),0.333 (inactive),-0.135 (inactive),0.213 (inactive),0.838,-0.102
CC(C)=CCCC(C)=CCON=C1C[C@@H](O)[C@@H](O)[C@@H]2[C@@H]3C(=O)N([C@@H](C)c4ccccc4)C(=O)[C@@H]3CC[C@@H]12,-0.243,0.408 (inactive),-0.32 (inactive),-0.0515 (inactive),0.283 (inactive),-0.471 (inactive),-0.464 (inactive),-0.131 (inactive),-0.249,-0.0476
O=C(NN=C1C[C@@H](O)[C@@H](O)[C@@H]2[C@@H]3C(=O)N(c4ccc(F)cc4F)C(=O)[C@@H]3CC[C@H]12)OCc1ccccc1,2.08,-0.814 (inactive),1.23 (inactive),-0.25 (inactive),-0.258 (inactive),-1.35 (inactive),0.574 (inactive),0.573 (inactive),0.86,-0.152
CC=CC1=C(CO)[C@H](O)[C@H]2O[C@H]2[C@@H]1O,-0.504,-0.299 (inactive),0.133 (inactive),0.781 (inactive),-0.102 (inactive),0.39 (inactive),0.615 (inactive),-0.442 (inactive),0.694,-0.204
O=C1C2=CC[C@H]3C(=O)N(C[C@@H]4CCCO4)C(=O)[C@H]3[C@H]2[C@H](O)[C@@H]2O[C@H]12,-0.154,-0.87 (inactive),-4.71 (inactive),-0.619 (inactive),-0.343 (inactive),-0.511 (inactive),0.0929 (inactive),0.424 (inactive),-1.7,0.204
COC(=O)[C@@H]1CC[C@H](C)[C@@H](c2ccc(C)cc2)N1C(=O)c1ccc(C=NOC[C@@H](O)[C@H]2O[C@@H]3OC(C)(C)O[C@@H]3[C@H]2O)cc1,-0.187,-0.318 (inactive),-1.05 (inactive),-0.354 (inactive),0.642 (inactive),-0.168 (inactive),0.507 (inactive),0.577 (inactive),-0.772,-0.173
